Laboratory results from paper PMC11062922 (Nature Chemical Biology, 2023).
Read-outs that look alike come from different tables or passages of the source.

Key:
AURKA = settings: read-out: apparent Kd, n = 1
CHEK1 = settings: read-out: apparent Kd, n = 1

Question: Which results are given for Lestaurtinib?
Answer: potency estimated from few doses (AURKA; compound concentrations:100 nM and 1000 nM (sheet 'Lestaurtinib' of Supplementary Table 1),run:Lestaurtinib_02802_R1,Plate:MR029): 16.2 nM; potency estimated from few doses (AURKA; compound concentrations:100 nM and 1000 nM (sheet 'Lestaurtinib' of Supplementary Table 1),run:Lestaurtinib_02802_R2,Plate:MR029): 15.9 nM; potency estimated from few doses (AURKA; compound concentrations:100 nM and 1000 nM (sheet 'Lestaurtinib' of Supplementary Table 1),run:Lestaurtinib_02802_R3,Plate:MR029): 14.1 nM; potency estimated from few doses (AURKA; compound concentrations:100 nM and 1000 nM (sheet 'Lestaurtinib' of Supplementary Table 1),run:Lestaurtinib_02896_R1,Plate:MR030): 15.4 nM; potency estimated from few doses (AURKA; compound concentrations:100 nM and 1000 nM (sheet 'Lestaurtinib' of Supplementary Table 1),run:Lestaurtinib_02896_R2,Plate:MR030): 16.3 nM; potency estimated from few doses (AURKA; compound concentrations:100 nM and 1000 nM (sheet 'Lestaurtinib' of Supplementary Table 1),run:Lestaurtinib_02896_R3,Plate:MR030): 16.2 nM; potency estimated from few doses (AURKA; compound concentrations:100 nM and 1000 nM (sheet 'Lestaurtinib' of Supplementary Table 1),run:Lestaurtinib_03172_R1,Plate:MR031): 17 nM; potency estimated from few doses (AURKA; compound concentrations:100 nM and 1000 nM (sheet 'Lestaurtinib' of Supplementary Table 1),run:Lestaurtinib_03252_R1,Plate:MR032): 16.3 nM; potency estimated from few doses (AURKA; compound concentrations:100 nM and 1000 nM (sheet 'Lestaurtinib' of Supplementary Table 1),run:Lestaurtinib_03260_R1,Plate:MR033): 27.5 nM; potency estimated from few doses (AURKA; compound concentrations:100 nM and 1000 nM (sheet 'Lestaurtinib' of Supplementary Table 1),run:Lestaurtinib_03260_R3,Plate:MR033): 22.2 nM; potency estimated from few doses (CHEK1; compound concentrations:100 nM and 1000 nM (sheet 'Lestaurtinib' of Supplementary Table 1),run:Lestaurtinib_02339_R1,Plate:MR001): 99.6 nM; potency estimated from few doses (CHEK1; compound concentrations:100 nM and 1000 nM (sheet 'Lestaurtinib' of Supplementary Table 1),run:Lestaurtinib_02339_R2,Plate:MR001): 72.8 nM; potency estimated from few doses (CHEK1; compound concentrations:100 nM and 1000 nM (sheet 'Lestaurtinib' of Supplementary Table 1),run:Lestaurtinib_02339_R3,Plate:MR001): 71.3 nM; potency estimated from few doses (CHEK1; compound concentrations:100 nM and 1000 nM (sheet 'Lestaurtinib' of Supplementary Table 1),run:Lestaurtinib_02364_R1,Plate:MR002): 67.1 nM; potency estimated from few doses (CHEK1; compound concentrations:100 nM and 1000 nM (sheet 'Lestaurtinib' of Supplementary Table 1),run:Lestaurtinib_02364_R3,Plate:MR002): 86.4 nM; potency estimated from few doses (CHEK1; compound concentrations:100 nM and 1000 nM (sheet 'Lestaurtinib' of Supplementary Table 1),run:Lestaurtinib_02367_R2,Plate:MR003): 78 nM; potency estimated from few doses (CHEK1; compound concentrations:100 nM and 1000 nM (sheet 'Lestaurtinib' of Supplementary Table 1),run:Lestaurtinib_02381_R1,Plate:MR004): 78.7 nM; potency estimated from few doses (CHEK1; compound concentrations:100 nM and 1000 nM (sheet 'Lestaurtinib' of Supplementary Table 1),run:Lestaurtinib_02381_R3,Plate:MR004): 61.8 nM; potency estimated from few doses (CHEK1; compound concentrations:100 nM and 1000 nM (sheet 'Lestaurtinib' of Supplementary Table 1),run:Lestaurtinib_02407_R1,Plate:MR005): 73.9 nM; potency estimated from few doses (CHEK1; compound concentrations:100 nM and 1000 nM (sheet 'Lestaurtinib' of Supplementary Table 1),run:Lestaurtinib_02407_R2,Plate:MR005): 71 nM; potency estimated from few doses (CHEK1; compound concentrations:100 nM and 1000 nM (sheet 'Lestaurtinib' of Supplementary Table 1),run:Lestaurtinib_02422_R1,Plate:MR006): 70.8 nM; potency estimated from few doses (CHEK1; compound concentrations:100 nM and 1000 nM (sheet 'Lestaurtinib' of Supplementary Table 1),run:Lestaurtinib_02422_R2,Plate:MR006): 31 nM; potency estimated from few doses (CHEK1; compound concentrations:100 nM and 1000 nM (sheet 'Lestaurtinib' of Supplementary Table 1),run:Lestaurtinib_02422_R3,Plate:MR006): 76.2 nM; potency estimated from few doses (CHEK1; compound concentrations:100 nM and 1000 nM (sheet 'Lestaurtinib' of Supplementary Table 1),run:Lestaurtinib_02437_R2,Plate:MR007): 67.9 nM; potency estimated from few doses (CHEK1; compound concentrations:100 nM and 1000 nM (sheet 'Lestaurtinib' of Supplementary Table 1),run:Lestaurtinib_02437_R3,Plate:MR007): 17.2 nM; potency estimated from few doses (CHEK1; compound concentrations:100 nM and 1000 nM (sheet 'Lestaurtinib' of Supplementary Table 1),run:Lestaurtinib_02438_R2,Plate:MR008): 88.5 nM; potency estimated from few doses (CHEK1; compound concentrations:100 nM and 1000 nM (sheet 'Lestaurtinib' of Supplementary Table 1),run:Lestaurtinib_02438_R3,Plate:MR008): 99.8 nM; potency estimated from few doses (CHEK1; compound concentrations:100 nM and 1000 nM (sheet 'Lestaurtinib' of Supplementary Table 1),run:Lestaurtinib_02443_R2,Plate:MR009): 94.3 nM; potency estimated from few doses (CHEK1; compound concentrations:100 nM and 1000 nM (sheet 'Lestaurtinib' of Supplementary Table 1),run:Lestaurtinib_02473_R1,Plate:MR010): 72.2 nM; potency estimated from few doses (CHEK1; compound concentrations:100 nM and 1000 nM (sheet 'Lestaurtinib' of Supplementary Table 1),run:Lestaurtinib_02473_R2,Plate:MR010): 70.2 nM; potency estimated from few doses (CHEK1; compound concentrations:100 nM and 1000 nM (sheet 'Lestaurtinib' of Supplementary Table 1),run:Lestaurtinib_02482_R1,Plate:MR011): 78 nM; potency estimated from few doses (CHEK1; compound concentrations:100 nM and 1000 nM (sheet 'Lestaurtinib' of Supplementary Table 1),run:Lestaurtinib_02482_R3,Plate:MR011): 92.6 nM; potency estimated from few doses (CHEK1; compound concentrations:100 nM and 1000 nM (sheet 'Lestaurtinib' of Supplementary Table 1),run:Lestaurtinib_02487_R1,Plate:MR012): 69.6 nM; potency estimated from few doses (CHEK1; compound concentrations:100 nM and 1000 nM (sheet 'Lestaurtinib' of Supplementary Table 1),run:Lestaurtinib_02487_R2,Plate:MR012): 86.9 nM; potency estimated from few doses (CHEK1; compound concentrations:100 nM and 1000 nM (sheet 'Lestaurtinib' of Supplementary Table 1),run:Lestaurtinib_02487_R3,Plate:MR012): 87.7 nM; potency estimated from few doses (CHEK1; compound concentrations:100 nM and 1000 nM (sheet 'Lestaurtinib' of Supplementary Table 1),run:Lestaurtinib_02496_R1,Plate:MR013): 92.6 nM; potency estimated from few doses (CHEK1; compound concentrations:100 nM and 1000 nM (sheet 'Lestaurtinib' of Supplementary Table 1),run:Lestaurtinib_02496_R2,Plate:MR013): 79.6 nM; potency estimated from few doses (CHEK1; compound concentrations:100 nM and 1000 nM (sheet 'Lestaurtinib' of Supplementary Table 1),run:Lestaurtinib_02566_R1,Plate:MR014): 88.2 nM; potency estimated from few doses (CHEK1; compound concentrations:100 nM and 1000 nM (sheet 'Lestaurtinib' of Supplementary Table 1),run:Lestaurtinib_02566_R2,Plate:MR014): 75.6 nM; potency estimated from few doses (CHEK1; compound concentrations:100 nM and 1000 nM (sheet 'Lestaurtinib' of Supplementary Table 1),run:Lestaurtinib_02566_R3,Plate:MR014): 66.8 nM; potency estimated from few doses (CHEK1; compound concentrations:100 nM and 1000 nM (sheet 'Lestaurtinib' of Supplementary Table 1),run:Lestaurtinib_02572_R1,Plate:MR015): 89.7 nM; potency estimated from few doses (CHEK1; compound concentrations:100 nM and 1000 nM (sheet 'Lestaurtinib' of Supplementary Table 1),run:Lestaurtinib_02584_R1,Plate:MR017): 76.9 nM; potency estimated from few doses (CHEK1; compound concentrations:100 nM and 1000 nM (sheet 'Lestaurtinib' of Supplementary Table 1),run:Lestaurtinib_02584_R3,Plate:MR017): 87.5 nM
